Source: PubChem BioAssay (NCI)
About 79,000 compounds went through this panel and 15% of them were active in at least one assay; those are over-represented in the sample as a whole. A number with no mark means an inactive call. The source made the active and inactive calls. Cut-off read from the data, not from the text of the source: active = growth inhibition above about 70%; inactive = the rest. Residues, ends and D or L forms follow the SMILES beside them. *: point of attachment. Fmoc = O=C(OCC1c2ccccc2-c2ccccc21)*; Boc = CC(C)(C)OC(=O)*

Test: NCI Yeast Anticancer Drug Screen. Data for the sgs1 strain (AID 173);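 note: 0% = growth of vehicle-only control cultures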
Details: S. cerevisiae sgs1 mutant, hits give high values
Description: Growth inhibition of yeast strains with defined genetic alterations is measured as a screen for potential anti-cancer activity. Selected strains with alterations in DNA damage repair or cell cycle control were exposed to compounds and growth inhibition was measured relative to vehicle treated controls. The strain used in this assay is sgs1

Row | SMILES | growth inhibition (at 1.2 µM) | growth inhibition (at 3.7 µM) | growth inhibition (at 11.0 µM) | growth inhibition (at 33.0 µM) | growth inhibition (at 100.0 µM)
1 | COc1c2c(c3c(c1CCC(=O)O)OC(C)(C)C=C3)OC(C)(C)C=C2 | 0% | 4% | 20% | 59% | 98% (active)
2 | CCCCN(CCC#N)c1ccc(/C=C/c2ccnc3ccccc23)cc1 | -4% | -5% | 17% | 73% (active) | 84% (active)
3 | O=C1C=C(NCCc2cc(Br)c(O)c(Br)c2)C(=O)c2ncccc21 | 28% | 29% | 43% | 82% (active) | 96% (active)
4 | Nc1cc2c(cc1N)-c1ccccc1C2=O | -3% | -3% | -1% | 6% | 74% (active)
5 | CCN(CC)C(=S)N/N=C(\C)c1ccccc1O | -5% | 5% | 42% | 97% (active) | 98% (active)
6 | C[N+](C)([O-])CCCNc1c2ccccc2nc2cccc([N+](=O)[O-])c12 | 80% (active) | 89% (active) | 94% (active) | 94% (active) | 97% (active)
7 | N#CCCC1C(C#N)C2(Cl)CC1(Cl)C(Cl)=C2Cl (stereo not given) | 22% | 18% | 20% | 64% | 99% (active)
8 | CC(C)(C)OC(=O)NCCCCC(NC(=O)C(Cc1c[nH]c2ccccc12)NC(=O)OCC1c2ccccc2-c2ccccc21)C(=O)O (stereo not given) (Fmoc-Trp-Lys(Boc)-OH; configuration not given here) | -1% | 0% | 0% | 11% | 61%
